From PubChem
Only some compounds are listed: those with a hit (about 4.2% of all), similar ones and a draw of the others.
DAX1 StAR inh: DAX1 (NR0B1) inhibition, primary screen; HEK293T StAR-luciferase reporter, SF-1/DAX-1 repression relief; inhibition, % at 6.8 µM; hit rate 1.1% among 370,000; AID 652010;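 active = inhibition above the mean over all tested compounds plus 3 SD, cut at about 3.6% in these data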;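 note: higher inhibition means more luminescence from relief of DAX-1 repression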
hgDAF-12 ag: activates the H. glycines DAF-12 receptor ligand-binding domain | HEK293 GAL4-hgDAF12 UAS-luciferase reporter, agonist luminescence; normalized to butyrate control | activation, % at 6.8 µM | hit rate 1.8% among 370,000 | AID 687014;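 active = activation above a cutoff set at the mean of all screened compounds plus 3 SD, cut at about 10% in these data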
ssDAF12 agonist: S. stercoralis DAF-12 activation, primary screen; HEK293 ssDAF-12/GRIP1 lit1-tk-luc reporter, luminescence; % of 3 µM dafachronic acid response; activation, % at 6.8 µM; hit rate 1% among 370,000;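 active = activation above the mean over all tested compounds plus 3 SD, cut at about 0.9% in these data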
SMARCA2 activ: activators of SMARCA2 function; hit rate 1% among 370,000; activation, % at 9.1 µM; MG213 cells, MMTV-luciferase reporter, dexamethasone, overnight; in the data active = activation above about 7.8%
hcDAF-12 act: activators of H. contortus DAF-12 nuclear receptor; HEK293 hcDAF-12 lit1-tk-luc reporter, luminescence; 0% DMSO, 100% Δ7-dafachronic acid; activation, % at 6.8 µM; hit rate 1.4% among 370,000; AID 652067;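 active = activation above the mean of all tested compounds plus 3 SD, cut at about 5.5% in these data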
DAX1 inh confirm: confirmation of human DAX1 (NR0B1) inhibitors; shares compounds with DAX1 StAR inh; HEK293T StAR-promoter luciferase reporter, SF-1/DAX-1 repression; inhibition, % at 6.8 µM; hit rate 87% among 2,400;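 active = inhibition above the average of every tested compound plus 3 SD, cut at about 3.8% in these data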;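 note: active compounds raise luminescence by relieving repression of the StAR reporter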
Target sequence (P51843 whole entry, looked up): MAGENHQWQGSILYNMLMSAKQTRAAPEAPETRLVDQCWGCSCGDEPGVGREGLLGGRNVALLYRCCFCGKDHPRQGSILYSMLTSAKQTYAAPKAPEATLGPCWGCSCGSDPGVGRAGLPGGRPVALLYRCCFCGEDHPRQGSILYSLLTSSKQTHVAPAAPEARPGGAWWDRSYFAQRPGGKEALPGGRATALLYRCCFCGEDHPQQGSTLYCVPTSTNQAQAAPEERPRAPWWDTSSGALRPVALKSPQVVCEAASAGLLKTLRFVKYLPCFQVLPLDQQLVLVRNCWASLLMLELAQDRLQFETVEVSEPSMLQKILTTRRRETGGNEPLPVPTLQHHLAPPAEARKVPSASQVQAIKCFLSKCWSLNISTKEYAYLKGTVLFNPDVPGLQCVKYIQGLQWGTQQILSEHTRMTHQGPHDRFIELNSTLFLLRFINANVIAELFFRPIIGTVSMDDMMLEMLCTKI
SF1 AF2mut Luc: counter-screen for DAX1 inhibitors: nonselective inhibitors with SF-1 AF2 mutant; shares compounds with DAX1 StAR inh; HEK293 StAR-luciferase, luminescence; inhibition, % at 6.8 µM; hit rate 78% among 2,400; AID 652136;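 active = inhibition above the mean of all tested compounds plus 3 SD, cut at about 3% in these data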
LXRb hcDAF ctr: counter-screen for hcDAF-12 agonists: agonists of human LXR-beta | shares compounds with hcDAF-12 act | HEK293 Gal4-LXR tk-luc reporter, luminescence, 24 h; normalized: DMSO 0%, positive control 100% | 3,400 tested, under 10 active | AID 743027 | activation, % at 6.8 µM;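 active = mean percent activation of the reporter above a cutoff set as the average over tested compounds plus their standard deviation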
hcDAF12 ag: confirmation of H. contortus DAF-12 agonists; shares compounds with hcDAF-12 act; HEK293 hcDAF-12 lit1-tk-luc reporter, luminescence; % of Δ7-dafachronic acid response; activation, % at 6.8 µM; hit rate 61% among 3,400; AID 743032;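 active = mean activation across triplicate tests above the threshold derived from the earlier primary screen, cut at about 5.5% in these data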
hgDAF12 conf: confirmation of H. glycines DAF-12 agonists; shares compounds with hgDAF-12 ag; HEK293 GAL4-hgDAF12 luciferase reporter, agonist mode; percent of butyrate response; activation, % at 6.8 µM; hit rate 80% among 3,300; AID 743050;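 active = mean activation over triplicate wells above the hit cutoff derived from the earlier primary screen, cut at about 11% in these data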
LXR ag 2: counter-screen for DAF-12 agonists: agonists of human LXR-beta; shares compounds with hgDAF-12 ag; HEK293 Gal4-LXR luciferase reporter, 24 h; activation, % at 6.8 µM; 3,300 tested, under 10 active; AID 743051;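 active = mean activation of the triplicate above a set limit carried over from the primary screen, none filed active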
Numbers stand for hits; – = inactive; · = not tested or not shown.

SMILES	DAX1 StAR inh	hgDAF-12 ag	ssDAF12 agonist	SMARCA2 activ	hcDAF-12 act	DAX1 inh confirm	SF1 AF2mut Luc	LXRb hcDAF ctr	hcDAF12 ag	hgDAF12 conf	LXR ag 2
C=C(C)C(=O)Nc1ccc2nn(-c3ccccc3O)nc2c1	7.9	20	1.6	–	8.0	13	7.7	–	10	20	–
O=C(NCc1ccco1)C1CCCN(S(=O)(=O)c2ccc([N+](=O)[O-])cc2)C1 (stereo unspecified)	–	–	–	–	–	·	·	·	·	·	·
CCOC(=O)N1CCN(C(=O)C[C@@H]2C(=O)N(Cc3ccc(OC)cc3)/C3=C/CCCCC[C@@]32C(=O)OCC)CC1	–	–	–	–	–	·	·	·	·	·	·
COc1cccc(CNS(=O)(=O)c2ccccc2Br)c1	–	–	–	–	–	·	·	·	·	·	·
COc1ccc(/C=N/N=C(\N)c2nonc2N)cc1	8.7	15.5	–	–	12.2	14.4	5.9	–	6.6	16.1	–
Cc1c(C(=O)OC2CCC(C)CC2)[nH]c2c1C(=O)CCC2 (stereo unspecified)	7.3	15.1	–	–	–	15.4	5.9	·	·	21.4	–
O=C(N/N=C/c1cccnc1)c1ccc2c(c1)OCO2	–	–	–	–	–	·	·	·	·	·	·
CCOC(=O)c1c(C)[nH]c(C(=O)OCC(=O)c2ccccc2)c1C	13	14	–	–	7.4	9.8	4.9	–	–	17	–
CCOC(=O)C1(N(CC)CC)Sc2cc(C)ccc2NC1=O (stereo unspecified)	–	–	–	–	–	·	·	·	·	·	·
COc1ccc(C2CC(c3ccc4ccccc4c3)=NN2C(=O)COC(=O)C2CCC(=O)N2)cc1 (stereo unspecified)	6.7	15	1.2	–	10	15	6.5	–	6.0	19	–
O=S1(=O)NC2c3ccccc3CC2O1 (stereo unspecified)	–	–	–	–	–	·	·	·	·	·	·
COc1ccc(CN=C2Nc3ccccc3CS2)cc1	4.7	14	1.2	–	–	11	7.2	·	·	17	–
CN(C)c1ccc(C=C2C(=O)OC(C)(C)OC2=O)cc1	–	–	–	–	–	·	·	·	·	·	·
Cc1onc(-c2c(F)cccc2Cl)c1C(=O)Oc1ccccc1	–	–	–	–	–	·	·	·	·	·	·
Oc1ccccc1-c1cc(-c2ccc3c(c2)OCCO3)n[nH]1	5.9	13.3	1.0	–	8.9	6.0	–	–	11.9	24.3	–
O=C(Nc1ccccn1)c1ccc2c(c1)OCO2	6.1	22	–	–	–	6.8	3.4	·	·	13	–
CCOC(=O)c1c(C)[nH]c(N=Nc2ccc(C)cc2)c1C	4.9	14.9	–	–	–	12.4	6.0	·	·	18.1	–
CC(C)C(=O)Nc1nc2ccc(S(C)(=O)=O)cc2s1	–	–	–	–	–	·	·	·	·	·	·
Oc1[nH]c2ccccc2c1C=Nc1ccc2c(c1)OCO2	6.6	16.9	–	–	7.0	16.3	8.2	–	6.8	19.1	–
O=C(NCC(F)(F)F)c1cc2c(c(-c3cccc(-c4ccccc4F)c3)n1)[C@H](CCO)N(C(=O)CC1CC1)C2	–	–	–	–	–	·	·	·	·	·	·
Cc1ccccc1CN1CCCCC(NC(=O)C2CCCCC2)C1=O (stereo unspecified)	–	–	–	–	–	·	·	·	·	·	·
S=C(Nc1cccc(Br)c1)OC1CCC12CCC(c1ccccc1)CC2 (stereo unspecified)	–	–	–	–	–	·	·	·	·	·	·
Cc1nc(NC(=O)c2ccc(Cl)cc2)sc1Cc1ccc2c(c1)OCO2	–	–	–	–	–	·	·	·	·	·	·
